Laboratory results taken from PubChem BioAssay (EPA / NIEHS).
Results filed as inconclusive are left out. Where a structure was tested more than once in an assay, its records may differ in their call. Activity calls are given as the source filed them. The calls were made as follows: active = hit-call score of the fitted dose curve at least 0.9, where 1 is the maximum; inconclusive = response in the unintended direction; inactive = score below 0.9.

Assays:
[1] = target: human Casein Kinase 1-delta (CK1D), CSNK1D (gene 1453) (UniProt P48730); assay: NVS_ENZ_hCK1D: NovaScreen (NVS) Enzymatic Assay for human Casein Kinase 1-delta (CK1D) (AID 2283148)
Method in brief: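 Recombinant human CK1-delta, cell-free; fluorescent substrate with electrophoretic mobility-shift separation of product, read 1 h after dosing. Single 25 uM duplicate screen, then concentration-response up to 50 uM; loss of signal vs DMSO.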

[2] = target: human Colony Stimulating Factor 1 Receptor (CSF1R), CSF1R (gene 1436) (UniProt P07333); assay: NVS_ENZ_hCSF1R: NovaScreen (NVS) Enzymatic Assay for human Colony Stimulating Factor 1 Receptor (CSF1R) (AID 2283150)
Method in brief: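 Compounds screened in duplicate at 25 uM, then concentration-response (top 50 uM) for those passing threshold such as 30% inhibition; recombinant CSF1R activity measured 1 h post-dosing via fluorescent substrate/product mobility-shift separation, loss of signal versus DMSO.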

[3] = target: human Ephrin type-A Receptor 2 (EphA2), EPHA2 (gene 1969) (UniProt P29317); assay: NVS_ENZ_hEphA2: NovaScreen (NVS) Enzymatic Assay for human Ephrin type-A Receptor 2 (EphA2) (AID 2283155)
Method in brief: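 Enzyme activity of recombinant EphA2 read by fluorescence after mobility-shift separation, 1 h after dosing. Chemicals first tested at 25 uM (duplicate); those passing threshold run as concentration series, top 50 uM, single replicate, relative to DMSO.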

[4] = target: human Ephrin type-B Receptor 2 (EphB2), EPHB2 (gene 2048) (UniProt P29323); assay: NVS_ENZ_hEphB2: NovaScreen (NVS) Enzymatic Assay for human Ephrin type-B Receptor 2 (EphB2) (AID 2283156)
Method in brief: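 Compounds were first tested in duplicate at 25 uM, with hits rerun singly in concentration series up to 50 uM. Enzyme activity on fluorescent substrate was read at 1 h by mobility-shift separation, scored as signal loss relative to DMSO.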

Chain of human Ephrin type-A Receptor 2 (EphA2), EPHA2 (gene 1969) (P29317 whole entry, looked up): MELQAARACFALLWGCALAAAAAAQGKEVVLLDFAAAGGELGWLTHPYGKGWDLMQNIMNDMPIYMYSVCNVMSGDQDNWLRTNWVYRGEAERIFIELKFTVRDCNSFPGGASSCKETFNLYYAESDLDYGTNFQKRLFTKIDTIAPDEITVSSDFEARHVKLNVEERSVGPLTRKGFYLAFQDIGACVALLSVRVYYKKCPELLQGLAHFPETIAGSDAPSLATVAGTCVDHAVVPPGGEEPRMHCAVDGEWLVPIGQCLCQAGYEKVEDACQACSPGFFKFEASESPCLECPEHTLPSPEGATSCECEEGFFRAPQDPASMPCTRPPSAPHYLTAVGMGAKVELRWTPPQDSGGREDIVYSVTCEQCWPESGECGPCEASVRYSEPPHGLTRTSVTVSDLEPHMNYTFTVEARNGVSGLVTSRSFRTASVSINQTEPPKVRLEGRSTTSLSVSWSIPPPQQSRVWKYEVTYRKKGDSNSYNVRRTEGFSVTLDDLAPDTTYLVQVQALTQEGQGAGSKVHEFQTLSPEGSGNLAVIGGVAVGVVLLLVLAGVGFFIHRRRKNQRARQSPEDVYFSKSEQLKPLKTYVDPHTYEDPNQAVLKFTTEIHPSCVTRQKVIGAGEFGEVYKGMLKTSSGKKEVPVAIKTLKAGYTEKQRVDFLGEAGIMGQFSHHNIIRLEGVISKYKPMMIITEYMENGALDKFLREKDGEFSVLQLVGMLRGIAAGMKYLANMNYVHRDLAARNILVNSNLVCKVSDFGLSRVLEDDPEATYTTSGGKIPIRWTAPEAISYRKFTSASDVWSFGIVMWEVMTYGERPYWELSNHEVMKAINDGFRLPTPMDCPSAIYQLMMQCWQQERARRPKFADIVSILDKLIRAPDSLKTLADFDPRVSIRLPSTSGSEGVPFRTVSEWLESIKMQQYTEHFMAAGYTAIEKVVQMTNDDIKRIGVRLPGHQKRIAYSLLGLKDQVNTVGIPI
Chain of human Colony Stimulating Factor 1 Receptor (CSF1R), CSF1R (gene 1436) (P07333 whole entry, looked up): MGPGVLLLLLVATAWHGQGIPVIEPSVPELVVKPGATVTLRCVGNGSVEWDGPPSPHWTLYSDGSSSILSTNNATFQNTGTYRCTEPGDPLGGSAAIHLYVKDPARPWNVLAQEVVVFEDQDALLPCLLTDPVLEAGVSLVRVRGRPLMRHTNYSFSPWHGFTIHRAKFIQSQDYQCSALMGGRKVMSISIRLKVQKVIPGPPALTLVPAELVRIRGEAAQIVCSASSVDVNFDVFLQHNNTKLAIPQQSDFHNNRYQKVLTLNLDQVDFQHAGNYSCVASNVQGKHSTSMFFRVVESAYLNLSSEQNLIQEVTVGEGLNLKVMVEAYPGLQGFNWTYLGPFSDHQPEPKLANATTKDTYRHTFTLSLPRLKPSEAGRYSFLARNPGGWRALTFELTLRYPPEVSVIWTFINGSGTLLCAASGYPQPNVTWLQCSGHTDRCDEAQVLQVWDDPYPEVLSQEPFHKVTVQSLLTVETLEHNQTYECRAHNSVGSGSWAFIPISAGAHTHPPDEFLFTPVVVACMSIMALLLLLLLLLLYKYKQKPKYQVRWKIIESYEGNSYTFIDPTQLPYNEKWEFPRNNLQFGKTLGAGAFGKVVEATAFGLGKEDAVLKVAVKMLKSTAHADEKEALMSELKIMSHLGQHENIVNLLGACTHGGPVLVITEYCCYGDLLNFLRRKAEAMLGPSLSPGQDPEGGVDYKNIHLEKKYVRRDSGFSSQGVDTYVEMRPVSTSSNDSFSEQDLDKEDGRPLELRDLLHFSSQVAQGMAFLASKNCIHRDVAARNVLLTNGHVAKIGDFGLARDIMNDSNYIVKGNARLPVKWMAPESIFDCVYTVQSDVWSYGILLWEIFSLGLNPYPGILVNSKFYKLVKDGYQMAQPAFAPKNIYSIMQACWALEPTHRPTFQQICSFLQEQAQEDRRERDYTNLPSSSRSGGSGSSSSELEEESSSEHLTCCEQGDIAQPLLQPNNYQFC
Chain of human Casein Kinase 1-delta (CK1D), CSNK1D (gene 1453) (P48730 whole entry, looked up): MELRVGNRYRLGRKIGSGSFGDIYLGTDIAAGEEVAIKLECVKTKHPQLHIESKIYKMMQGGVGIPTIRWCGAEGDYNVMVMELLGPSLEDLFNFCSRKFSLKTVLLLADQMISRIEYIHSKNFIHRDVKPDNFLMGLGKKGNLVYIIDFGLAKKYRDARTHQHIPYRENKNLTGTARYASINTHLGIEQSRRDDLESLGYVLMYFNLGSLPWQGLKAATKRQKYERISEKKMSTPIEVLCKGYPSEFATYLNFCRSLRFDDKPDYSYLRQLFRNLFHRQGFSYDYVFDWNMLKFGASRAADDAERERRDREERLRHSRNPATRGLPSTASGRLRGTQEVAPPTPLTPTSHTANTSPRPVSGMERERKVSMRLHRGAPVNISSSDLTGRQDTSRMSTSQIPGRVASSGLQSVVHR
Chain of human Ephrin type-B Receptor 2 (EphB2), EPHB2 (gene 2048) (P29323 whole entry, looked up): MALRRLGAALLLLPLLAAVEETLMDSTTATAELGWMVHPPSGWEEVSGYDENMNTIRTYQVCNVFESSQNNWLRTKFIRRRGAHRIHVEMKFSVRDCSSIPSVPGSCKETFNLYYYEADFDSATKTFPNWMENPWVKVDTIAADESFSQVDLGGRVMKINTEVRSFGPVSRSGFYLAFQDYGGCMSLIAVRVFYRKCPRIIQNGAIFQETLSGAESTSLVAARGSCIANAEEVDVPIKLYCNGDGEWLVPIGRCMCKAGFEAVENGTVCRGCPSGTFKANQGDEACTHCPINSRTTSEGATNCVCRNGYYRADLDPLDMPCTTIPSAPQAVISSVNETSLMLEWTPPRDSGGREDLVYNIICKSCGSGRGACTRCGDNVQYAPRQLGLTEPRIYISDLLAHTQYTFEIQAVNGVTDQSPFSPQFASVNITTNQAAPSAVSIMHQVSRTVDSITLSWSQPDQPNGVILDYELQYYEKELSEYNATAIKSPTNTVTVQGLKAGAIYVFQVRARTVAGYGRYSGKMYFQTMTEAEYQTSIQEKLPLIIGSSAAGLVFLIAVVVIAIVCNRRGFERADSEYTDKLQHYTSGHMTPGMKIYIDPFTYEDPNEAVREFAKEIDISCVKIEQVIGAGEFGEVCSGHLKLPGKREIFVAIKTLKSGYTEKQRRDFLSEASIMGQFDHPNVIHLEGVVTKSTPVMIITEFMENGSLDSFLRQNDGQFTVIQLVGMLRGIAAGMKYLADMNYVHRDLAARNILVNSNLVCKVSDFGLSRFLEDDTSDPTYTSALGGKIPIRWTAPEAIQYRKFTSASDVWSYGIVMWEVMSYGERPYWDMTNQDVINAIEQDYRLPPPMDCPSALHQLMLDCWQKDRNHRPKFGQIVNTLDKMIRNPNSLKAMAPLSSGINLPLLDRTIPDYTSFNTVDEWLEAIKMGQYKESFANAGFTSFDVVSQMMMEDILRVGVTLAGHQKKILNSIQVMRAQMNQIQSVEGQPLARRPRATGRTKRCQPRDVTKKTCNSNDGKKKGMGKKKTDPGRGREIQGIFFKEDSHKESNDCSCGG

## CCC(=O)Nc1ccc(Cl)c(Cl)c1
[1]
  AC50: 23.6 µM (active)

## Nc1nc(N)nc(NC2CC2)n1
[1]
  AC50: 16.3 µM (active)

## CN(C)[C@@H]1C(=O)C(C(N)=O)=C(O)[C@@]2(O)C(=O)C3=C(O)c4c(O)cccc4[C@@](C)(O)[C@H]3[C@H](O)[C@@H]12
[2]
  AC50: 12.5 µM (active)
[3]
  AC50: 7.61 µM (active)
  outcome: inactive

## CCCOc1nn(C(=O)NS(=O)(=O)c2ccccc2C(=O)OC)c(=O)n1C
[2]
  outcome: inactive

## O=C(O)c1cc(Oc2ccc(C(F)(F)F)cc2Cl)ccc1[N+](=O)[O-]
[3]
  outcome: inactive

## CNc1cnn(-c2cccc(C(F)(F)F)c2)c(=O)c1Cl
[4]
  outcome: inactive
